This note sets out measurements from PubChem BioAssay (Tox21).

Structures are written as SMILES. “And” between values parts separate entries of the source, which are not always exact repeats. Identical values can stand only once. Results filed as inconclusive are left out. More than one record can exist for a structure, and the calls need not agree. The source made the active and inactive calls. Unless noted, calls follow the shape of the dose curve; as a rule, active = well fitted curve in the direction sought with a large enough effect in the repeat runs; inconclusive = weak or mixed curves; inactive = no such curve, though single readings can be large; an effect the other way counts as inactive or inconclusive.

Experiment [1] is described as follows: qHTS assay to identify small molecule antagonists of the estrogen related receptor (ERR) signaling pathway from Tox21 library - cell viability counter screen (AID 1224834). Also: nearly all actives have a fitted effect of over 30% in size. In outline:
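In this quantitative HTS format, ERR cells receive compounds in DMSO and are incubated for 17.5 h at 37 C. Live-cell protease activity is then detected with CellTiter-Fluor.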
Background: Quantitative high-throughput screening tests each substance at several concentrations.

For experiment [2], the target named is Luciferin 4-monooxygenase (Photinus pyralis) (UniProt P08659). As to the kind of experiment: qHTS assay to identify small molecule inhibitors of firefly luciferase (AID 1224835). Also: nearly all actives have a fitted effect of over 25% in size. In outline: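 Biochemical qHTS: compounds run as interplate titrations against purified firefly enzyme, with D-luciferin and ATP each at its KM concentration. Light output recorded by CCD imaging.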
Sequence of Luciferin 4-monooxygenase (Photinus pyralis) (P08659 whole entry, looked up): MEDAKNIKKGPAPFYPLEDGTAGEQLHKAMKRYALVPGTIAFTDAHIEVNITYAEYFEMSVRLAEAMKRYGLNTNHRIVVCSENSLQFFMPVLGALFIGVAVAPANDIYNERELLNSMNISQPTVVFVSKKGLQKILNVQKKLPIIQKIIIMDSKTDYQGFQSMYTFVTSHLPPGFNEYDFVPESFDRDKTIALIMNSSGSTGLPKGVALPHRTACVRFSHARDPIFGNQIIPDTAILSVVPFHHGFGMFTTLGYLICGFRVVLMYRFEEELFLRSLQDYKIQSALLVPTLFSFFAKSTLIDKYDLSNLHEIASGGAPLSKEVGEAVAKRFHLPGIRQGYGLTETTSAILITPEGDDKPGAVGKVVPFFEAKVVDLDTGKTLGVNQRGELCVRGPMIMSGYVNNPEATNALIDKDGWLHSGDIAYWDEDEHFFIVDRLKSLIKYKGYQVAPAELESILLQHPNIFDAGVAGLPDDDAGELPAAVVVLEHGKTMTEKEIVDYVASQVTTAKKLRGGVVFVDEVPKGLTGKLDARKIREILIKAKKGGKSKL

A short description of experiment [3]: qHTS assay to identify small molecule agonists of the constitutive androstane receptor (CAR) signaling pathway - cell viability counter screen (AID 1224836). Also: nearly all actives have a fitted effect of over 45% in size. Also: potency is read from the fitted curve at half-maximal effect. In a few lines: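 Cells were seeded and incubated 4 hrs. Compounds were added across 15 concentrations together with PK11195 at 0.75 uM final. Plates were incubated 23 hrs at 37 C. CellTiter-Fluor was added and fluorescence measured.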

A short description of experiment [4]: qHTS assay to identify small molecule antagonists of the constitutive androstane receptor (CAR) signaling pathway - cell viability counter screen (AID 1224837). Also: nearly all actives have a fitted effect of over 45% in size. Also: potency is read from the fitted curve at half-maximal effect. In a few lines:
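In quantitative HTS format, compounds at 15 concentrations were applied to HepG2 cells double-transfected with hCAR and CYP2B6-2.2kb under 50 nM CITCO stimulation; live-cell protease activity was read after 23 hr via CellTiter-Fluor.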

Experiment [5] concerns the target Nuclear receptor subfamily 1 group I member 3 (Homo sapiens) (UniProt Q14994). As to the kind of experiment: qHTS assay to identify small molecule agonists of the constitutive androstane receptor (CAR) signaling pathway (AID 1224839).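 Also: HepG2 cells stably carrying human CAR and a CYP2B6 luciferase reporter; nearly all actives have a fitted effect of over 15% in size.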 In a few lines: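 Cells were plated and incubated 4 hrs, then dosed with compounds at 15 concentrations. PK11195 was added to 0.75 uM final. After 24 hrs at 37 C, luciferase luminescence was measured.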

The nature of experiment [6]: qHTS assay to identify small molecule antagonists of the estrogen related receptor signaling pathway with the pleiotropic PPARgamma coactivator (PGC) from Tox21 10K library - cell viability counter screen (AID 1224840; active = well fitted cell-killing curve with a large enough effect in the repeat runs, not every such curve was filed as active; also: nearly all actives have a fitted effect of over 40% in size; also: potency is read from the fitted curve at half-maximal effect). In outline: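 Viability counter screen, PGC/ERR cells: 17.5 h compound exposure at 37 C, CellTiter-Fluor fluorescence endpoint.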
Experiment [7] is described as follows: qHTS assay to identify small molecule antagonists of the estrogen related receptor signaling pathway with the pleiotropic PPARgamma coactivator (PGC) from Tox21 10K library (AID 1224841; call rule not given here; also: actives are mostly falling curves and most rising ones were filed inactive; nearly all actives have a fitted effect of over 50% in size; also: potency is read from the fitted curve at half-maximal effect). In a few lines: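 In the PGC/ERR line, DMSO solutions of test chemicals are pin-delivered to 2,000 cells/well six hours after dispensing. Following eighteen hours' incubation, One-Glo reagent is added and luminescence recorded.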

Experiment [8] can be described thus: qHTS assay to identify small molecule agonists of the estrogen related receptor signaling pathway with the pleiotropic PPARgamma coactivator (PGC) from Tox21 10K library (AID 1224842). Also: nearly all actives have a fitted effect of over 15% in size. Also: potency is read from the fitted curve at half-maximal effect. In a few lines: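 PGC/ERR reporter cell line, 2,000 cells per well, incubated 6 h at 37 C before 23 nL compound in DMSO was added. After 18 h at 37 C, One-Glo luminescence read following 30 min at room temperature.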

Experiment [9] has as its target Thyrotropin receptor (Homo sapiens) (UniProt P16473). As to the kind of experiment: qHTS assay to identify small molecule agonists of the thyroid stimulating hormone receptor (TSHR) signaling pathway (AID 1224843; calls by dose curve; also: nearly all actives have a fitted effect of over 45% in size; also: potency is read from the fitted curve at half-maximal effect). In a few lines: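 Agonist-mode screen: TSHR HEK293 cells received test chemicals for half an hour at room temperature, then HTRF cAMP detection reagents for one hour prior to fluorescence measurement. Each chemical ran as a 15-concentration series, triplicated.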

Experiment [10] can be described thus: qHTS assay to identify small molecule agonists of the hypoxia (HIF-1) signaling pathway - cell viability counter screen (AID 1224844; calls by dose curve; also: nearly all actives have a fitted effect of over 50% in size). In a few lines: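 Same wells as the HIF-1 reporter screen; ME-180 cells carrying HRE-bla, 17 hr treatment at 37C; CellTiter-Glo luminescence read after 30 min at room temperature.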
Experiment [11] in a line: qHTS assay to identify small molecule agonists of H2AX (AID 1224845; active = well fitted activation curve with a large enough effect in the signal ratio in the repeat runs, not every such curve was filed as active; the % refers to the signal ratio). In outline: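 Wild-type CHO-K1 cells, plated overnight, exposed 3hr at 37C to 15 concentrations (0.76% DMSO final). Lysed, then HTRF anti-pH2AX (S139) cryptate and anti-H2AX-d2 antibodies, 24 hr room temperature; 665/620 nm emission read.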
A short description of experiment [12]: qHTS assay to identify small molecule agonists of the hypoxia (HIF-1) signaling pathway (AID 1224846; active = well fitted activation curve with a large enough effect in the signal ratio in the repeat runs, not every such curve was filed as active; the % refers to the signal ratio). In outline:
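In ME-180 cells bearing an HRE-bla construct, 17 h treatment with DMSO-dissolved compounds at 37C was followed by CCF4-AM loading to quantify reporter induction.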

Experiment [13] can be described thus: qHTS assay to identify small molecule agonists of H2AX - cell viability counter screen (AID 1224847; calls by dose curve; also: top concentration of the series differs between compounds; nearly all actives have a fitted effect of over 30% in size). In a few lines: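 Cytotoxicity counter screen in wild-type CHO-K1 cells: a 3 hr compound treatment at 37C across 15 concentrations, followed by CellTiter-Glo luminescence to gauge viable cells.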
Experiment [14] in a line: qHTS assay to identify small molecule antagonists of the estrogen related receptor (ERR) signaling pathway from Tox21 library (AID 1224848). Also: nearly all actives have a fitted effect of over 50% in size. Also: potency is read from the fitted curve at half-maximal effect. In outline:
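Quantitative high-throughput format: ERR reporter cells (2,000/well) pre-incubated 6 h, treated 18 h at 37 C with compounds in DMSO alongside positive and negative controls, then read by ONE-Glo luminescence.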

Experiment [15] can be described thus: qHTS assay to identify small molecule agonists of the estrogen related receptor (ERR) signaling pathway from Tox21 library (AID 1224849; calls by dose curve; also: nearly all actives have a fitted effect of over 15% in size). The conditions noted are these: ERR reporter cell line, ONE-Glo luciferase, 18 h; at 92.4 µM (top of the series) unless noted. In a few lines: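 Reporter cells (ERR, NTP source) treated with Tox21 10K compounds 18 h, 37 C. Readout: ONE-Glo luminescence, 30 min RT.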

A short description of experiment [16]: qHTS RealTime-Glo MT Cell Viability Assay in HepG2 cells - 24 hour (AID 1224867). Also: nearly all actives have a fitted effect of over 50% in size. In a few lines:
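Cell number in HepG2 cultures estimated from NanoLuc luminescence generated by metabolic reduction of a prosubstrate by living cells. The homogeneous, nonlytic format allowed repeated reads at 0, 8, 16, 24, 32 and 40 h of compound exposure.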

Experiment [17] can be described thus: qHTS RealTime-Glo MT Cell Viability Assay in HEK293 cells - 32 hour (AID 1224868). Also: nearly all actives have a fitted effect of over 50% in size. Also: potency is read from the fitted curve at half-maximal effect. In a few lines: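 Homogeneous bioluminescent viability format in HEK293 cells (600 cells/well). Following 5 h at 37 C/5% CO2, 23 nL compound was pintooled; the signal was measured repeatedly during 40 h incubation.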
The nature of experiment [18]: A CellTox Green Cytotoxicity Assay to monitor cytotoxicity in HEK293 cells - 0 hour (AID 1224869). Also: nearly all actives have a fitted effect of over 50% in size. In outline:
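Homogeneous no-lysis format: HEK293 cell suspension mixed with CellTox Green reagent, seeded, incubated 5 h at 37 C/5% CO2, then dosed by pintool with compound in DMSO.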
% is scaled to controls: 0 for no effect and ±100 for the full control effect.

Sequence of Nuclear receptor subfamily 1 group I member 3 (Homo sapiens) (Q14994 whole entry, looked up): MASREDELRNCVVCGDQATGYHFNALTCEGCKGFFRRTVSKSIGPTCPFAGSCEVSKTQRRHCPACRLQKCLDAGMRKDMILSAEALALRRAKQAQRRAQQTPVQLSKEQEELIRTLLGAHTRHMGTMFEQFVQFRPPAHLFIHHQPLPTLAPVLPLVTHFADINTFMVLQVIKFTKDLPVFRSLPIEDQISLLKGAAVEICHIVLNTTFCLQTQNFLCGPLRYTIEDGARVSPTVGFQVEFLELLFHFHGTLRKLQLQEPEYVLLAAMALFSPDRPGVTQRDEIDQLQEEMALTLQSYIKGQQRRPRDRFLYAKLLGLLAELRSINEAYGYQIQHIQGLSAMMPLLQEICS
Sequence of Thyrotropin receptor (Homo sapiens) (P16473 whole entry, looked up): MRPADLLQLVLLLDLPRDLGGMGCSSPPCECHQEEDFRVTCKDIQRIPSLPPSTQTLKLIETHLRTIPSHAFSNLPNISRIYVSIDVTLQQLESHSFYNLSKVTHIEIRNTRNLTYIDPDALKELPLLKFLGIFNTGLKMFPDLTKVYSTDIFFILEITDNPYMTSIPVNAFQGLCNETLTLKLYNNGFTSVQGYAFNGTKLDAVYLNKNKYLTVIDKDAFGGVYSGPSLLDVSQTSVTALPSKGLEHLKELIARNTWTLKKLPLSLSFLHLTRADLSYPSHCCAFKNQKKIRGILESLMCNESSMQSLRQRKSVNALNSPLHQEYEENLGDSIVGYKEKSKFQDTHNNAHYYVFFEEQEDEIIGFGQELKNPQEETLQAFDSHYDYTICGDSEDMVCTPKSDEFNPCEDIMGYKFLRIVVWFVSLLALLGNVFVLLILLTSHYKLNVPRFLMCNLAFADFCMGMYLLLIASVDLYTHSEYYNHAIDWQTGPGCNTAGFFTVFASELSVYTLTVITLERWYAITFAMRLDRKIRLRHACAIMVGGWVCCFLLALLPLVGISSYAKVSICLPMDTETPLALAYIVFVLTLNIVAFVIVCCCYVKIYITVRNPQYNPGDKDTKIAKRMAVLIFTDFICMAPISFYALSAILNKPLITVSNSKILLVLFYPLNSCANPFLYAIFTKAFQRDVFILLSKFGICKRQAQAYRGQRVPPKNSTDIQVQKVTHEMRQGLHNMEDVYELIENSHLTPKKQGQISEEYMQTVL

Take `O=C(O)COc1ccc(Cl)cc1`: the Potency result in [1], in [2], in experiment [3], in experiment [4], in [5] and in experiment [6] was “inactive” in each case. Further, the Potency entry in experiment [7], in experiment [8], in [9], in experiment [10], in [11] and in [13] was “inactive” throughout. The Potency entry in experiment [14], in [16], in experiment [17] and in experiment [18] was “inactive” throughout. Moreover, the compound was classed as inactive in experiment [12]. In addition, the activity change, positive = activation in experiment [15] was 1.55% (inactive).

With `Brc1ccc(Oc2ccccc2)cc1`, the Potency result in experiment [1], in experiment [2], in experiment [3], in [4], in [6] and in experiment [7] was “inactive” throughout. The Potency result in experiment [11], in experiment [14], in experiment [16], in [17] and in experiment [18] was “inactive” throughout. For the same compound, the Potency is 885 nM (active) and inactive in [8]; 1.25 µM (active) in experiment [9]. For the same compound, in experiment [12], the call was inactive. Also, the activity change, positive = activation in experiment [15] is -18.4% (inactive) and 0.436% (inactive).

`O=[Se]=O`: the Potency entry in experiment [1], in experiment [2], in [5], in experiment [8], in experiment [9] and in [10] was “inactive” each time. Further, the Potency result in experiment [11], in [13], in experiment [16] and in experiment [18] was “inactive” each time. Besides, the Potency in experiment [3] is 21.5 µM (active); in experiment [4], 21.5 µM (active); in [6], 17.1 µM (active); in experiment [7] it was 13.6 µM (active); in [14] it was 30.4 µM (active); in experiment [17] it was 17.3 µM (active). Further, the compound was called inactive in [12]. The activity change, positive = activation in [15] is -51.4% [at 42.5 µM] (inactive).

Turning to `Nc1nc(=S)[nH][nH]1`, the Potency result in experiment [1], in experiment [2], in experiment [3], in experiment [4], in experiment [6] and in experiment [7] was “inactive” throughout. Further, the Potency result in experiment [8], in experiment [9], in experiment [10], in experiment [11], in experiment [13] and in experiment [14] was “inactive” throughout. The Potency result in experiment [16], in experiment [17] and in experiment [18] was “inactive” in each case. Further, the compound was classed as inactive in [12]. Besides, the activity change, positive = activation in [15] is 4.5% (inactive).

For `C=COC(C)=O`, the Potency result in [1], in experiment [2], in experiment [3], in experiment [4], in experiment [5] and in experiment [6] was “inactive” in each case. Moreover, the Potency entry in experiment [9], in experiment [10], in experiment [11], in experiment [13], in experiment [16] and in experiment [17] was “inactive” each time. In addition, in experiment [18], the Potency entry was “inactive”. Also, in experiment [12], the result was inactive.

Regarding `CC(=O)NC1CCSC1=O` (centres undefined), the Potency entry in experiment [1], in experiment [2], in experiment [3], in experiment [4], in experiment [6] and in experiment [7] was “inactive” in each case. In addition, the Potency result in experiment [8], in [9], in experiment [10], in [11], in [13] and in experiment [14] was “inactive” each time. The Potency entry in [16], in experiment [17] and in experiment [18] was “inactive” in each case. In addition, the compound was called inactive in [12]. For the same compound, the activity change, positive = activation in experiment [15] was 1.16% [at 42.5 µM] (inactive).
